{
  "source": "PubChem BioAssay AID504834",
  "about": "(National Center for Advancing Translational Sciences (NCATS), 2011)",
  "note": "The campaign covered roughly 320,000 compounds. About 22,000 (6.9%) were called active. Inconclusive results (about 27%) are left out. Only a selection was taken, and actives are over-represented in it overall. Unmarked numbers belong to inactive results. Calls come from the whole dose curve; as a rule, active = well fitted inhibition curve with a large enough effect; inconclusive = small, poorly fitted or top-dose-only effect, or another doubt; inactive = no such curve, though single readings can be large or run the other way. % is set by controls: 0 for no effect and ±100 for the full control effect; potency is the fitted concentration of half-maximal effect.",
  "data": [
    {"experiment": "Primary qHTS for delayed death inhibitors of the malarial parasite plastid, 96 hour incubation", "conditions": "P. falciparum luciferase reporter growth; series mostly up to 28.7 µM; activity change, negative = inhibition: at the top concentration", "description": "The goal of this screen is to discover new antimalarial compounds that act by inhibiting the development of the apicoplast in the malarial parasite Plasmodium falciparum. The biochemical processes that make this organelle essential for erythrocytic stage parasites are not well understood. However, antibiotics such as azithromycin and tetracycline, which target the apicoplast translational machinery, have a potent antimalarial effect.\nWe have developed a cell-based assay that measures parasite growth based on the expression of an integrated copy of a firefly luciferase reporter. To detect small molecules that cause this \"delayed death\" phenotype, erythrocytes infected with the luciferase-expressing parasites were incubated with compounds for either one or two generations, corresponding to 48 and 96 hours, respectively. Compounds that inhibit parasite growth in the second generation, but not the first, should be enriched in antimalarials that target the apicoplast. Growth inhibition is detected by a decrease in luciferase activity.\nAssay Provider: David Fidock and Eric Ekland, Columbia University\nKeywords: NIH Roadmap, MLPCN, MLI, MLSMR, qHTS, NCGC, qHTS, malaria, luciferase, viability\nFour microliters of infected erythrocytes (2% hematocrit, 0.05% parasitemia final concentration) in culture medium were dispensed and the plates incubated for 96 hours at 37 C in 5% CO2. Two microliters of luciferase detection reagent was added and luminescence was detected by a ViewLux (PerkinElmer) reader.", "values": [
      {"smiles": "Cc1cc([N+](=O)[O-])ccc1NC(=O)c1ccc(NC(=O)C(C)C)cc1", "activity change, negative = inhibition": "18% [at 5.75 µM]"},
      {"smiles": "COc1ccc(NC(=O)CCCNC(=O)Cn2cnc3sc4c(c3c2=O)CCCC4)cc1OC", "activity change, negative = inhibition": "-7.58%"},
      {"smiles": "COc1ccc(CCNCc2c(-c3ccccc3)n(C)c3ccccc23)cc1", "Potency": "10.4 µM (active)"},
      {"smiles": "COc1ccc(-c2csc(Nc3ccccn3)n2)cc1", "activity change, negative = inhibition": "9.84%"},
      {"smiles": "COc1c(O)ccc2c1-c1c3c(cc4c1C(C2)N(C)CC4)OCO3", "note": "(configuration not stated)", "activity change, negative = inhibition": "5.04%"},
      {"smiles": "Cc1ccccc1-n1c(C)cc(/C=C2\\NC(=O)NC2=O)c1C", "activity change, negative = inhibition": "110%"},
      {"smiles": "COc1ccc(CCn2c(=N)c(C(=O)NCc3ccco3)cc3c(=O)n4cccc(C)c4nc32)cc1", "Potency": "0.586 µM (active)"},
      {"smiles": "COc1ccccc1OCCCC(=O)Nc1ccc2c(c1)OCCO2", "activity change, negative = inhibition": "-38.1%"},
      {"smiles": "CN(C)c1ccc(NC(=O)CN2C3CCCC2CC(NC(=O)c2ccccc2)C3)cc1", "note": "(configuration not stated)", "activity change, negative = inhibition": "-5.33%"},
      {"smiles": "O=C(NCCC1CCCCN1S(=O)(=O)c1ccc(F)cc1)C(=O)NC1CC1", "note": "(configuration not stated)", "activity change, negative = inhibition": "-4.85%"},
      {"smiles": "CCNS(=O)(=O)c1ccc(NC(=O)Nc2cccc(C(F)(F)F)c2)cc1", "activity change, negative = inhibition": "14.7%"},
      {"smiles": "O=C(NCc1cccnc1)c1cc(S(=O)(=O)N2CCOCC2)c(Cl)cc1Cl", "activity change, negative = inhibition": "2.43%"},
      {"smiles": "O=C(Nc1ccccc1C(=O)NCCCn1ccnc1)c1ccc(Cl)cc1Cl", "activity change, negative = inhibition": "-16.7%"},
      {"smiles": "NS(=O)(=O)c1ccc(CCNc2nc(C(F)(F)F)nc3ccccc23)cc1", "activity change, negative = inhibition": "2.6%"},
      {"smiles": "COc1ccc(CNc2nc3c(c(=O)[nH]c(=O)n3C)n2Cc2ccccc2)cc1", "activity change, negative = inhibition": "12.3%"},
      {"smiles": "CC(C)(C)C(=O)COC(=O)c1cc(S(=O)(=O)N2CCCCC2)ccc1N1CCOCC1", "activity change, negative = inhibition": "19.3%"},
      {"smiles": "COCCn1c(CN2CCC(Cc3ccccc3)CC2)nc2c1c(=O)n(C)c(=O)n2C", "Potency": "5.22 µM (active)"},
      {"smiles": "Cc1[nH]nc(-c2ccc(OCc3cnn(-c4ccccc4)c3)cc2O)c1Oc1ccc(Cl)cc1", "Potency": "13.1 µM (active)"},
      {"smiles": "Oc1ccc(Br)cc1/C=N/Nc1ccccn1", "activity change, negative = inhibition": "-4.24%"},
      {"smiles": "CC(=O)O[C@]1(C(C)=O)CC[C@H]2[C@@H]3C=C(C)C4=CC(=O)CC[C@]4(C)[C@H]3CC[C@@]21C", "Potency": "11.7 µM (active)"},
      {"smiles": "Cc1cccc(-c2nc(CS(=O)CC(=O)NC(C)CCc3ccccc3)c(C)o2)c1", "note": "(configuration not stated)", "activity change, negative = inhibition": "-2.67%"},
      {"smiles": "CN(C)N(C)C(=O)C(O)(c1ccccc1)c1ccccc1", "activity change, negative = inhibition": "-3.89%"},
      {"smiles": "CC1=C(C(=O)Nc2ccccc2)SCCO1", "activity change, negative = inhibition": "17.1%"},
      {"smiles": "CCOC(=O)c1sc(NC(=O)C2CSC3(C)CCC(=O)N23)nc1C", "note": "(configuration not stated)", "activity change, negative = inhibition": "-33.8%"},
      {"smiles": "CCCc1nn(C)c2c(=O)[nH]c(-c3cc(S(N)(=O)=O)ccc3OCC)nc12", "activity change, negative = inhibition": "-15.6%"},
      {"smiles": "COc1ccc(N2CCN(Cc3cc(=O)oc4ccc5ccccc5c34)CC2)cc1", "activity change, negative = inhibition": "0%"},
      {"smiles": "COc1ccc(CNC(=O)COc2ccccc2C(=O)c2cnn(-c3ccccc3)c2)cc1OC", "activity change, negative = inhibition": "-44.8%"},
      {"smiles": "COc1nc(Oc2ccc(=O)n(C)n2)nc(N(C)C)n1", "Potency": "3.7 µM (active)"},
      {"smiles": "CN(c1ccccc1)S(=O)(=O)c1ccc(C(=O)NCCc2ccccc2)cc1", "activity change, negative = inhibition": "4.97%"},
      {"smiles": "COc1ccccc1C(=O)NCc1nnc(SC(C)C(=O)Nc2nccs2)n1C", "note": "(configuration not stated)", "activity change, negative = inhibition": "-13.3%"},
      {"smiles": "O=C1CCc2cc(S(=O)(=O)N3CCC(C(=O)NCc4ccccc4Cl)CC3)ccc2N1", "Potency": "13.1 µM (active)"},
      {"smiles": "CCOc1ccc(S(=O)(=O)NCCSc2ccccc2)cc1", "activity change, negative = inhibition": "61.3%"},
      {"smiles": "O=C(NCC1CCCO1)c1cc2c(s1)CCCC2", "note": "(configuration not stated)", "activity change, negative = inhibition": "282%"},
      {"smiles": "COc1ccc(CC(NC(C)=O)C(=O)NC2CCN(C(=O)c3ccc(Cl)cc3)CC2)cc1", "note": "(configuration not stated)", "activity change, negative = inhibition": "3.33%"},
      {"smiles": "O=C(/C=C/c1ccc(Cl)cc1)NCCCn1ccnc1", "activity change, negative = inhibition": "-24.8%"},
      {"smiles": "Cc1cnc(CN(C)C(=O)C2CCC(=O)N(CCc3cccc(F)c3)C2)[nH]1", "note": "(configuration not stated)", "activity change, negative = inhibition": "-11.6%"},
      {"smiles": "COc1ccc(C2CC(c3cccs3)=Nc3ccccc3S2)cc1OC", "note": "(configuration not stated)", "activity change, negative = inhibition": "11.8%"},
      {"smiles": "COC(=O)C1C(=O)c2c([nH]c(C(=O)OCCSC)c2C)CC1C", "note": "(configuration not stated)", "Potency": "3.7 µM (active)"},
      {"smiles": "CN(C)c1ccc(CNC(=O)CN2C(=O)COc3ccc(S(=O)(=O)N4CCCC4)cc32)cc1", "activity change, negative = inhibition": "12.7%"},
      {"smiles": "COC(=O)c1ccccc1NC(=O)CSc1ccccn1", "Potency": "2.94 µM (active)"},
      {"smiles": "NS(=O)(=O)c1ccc(CCNS(=O)(=O)c2cccc3cccnc23)cc1", "Potency": "1.17 µM (active)"},
      {"smiles": "O=C(Nc1ccccc1N1CCOCC1)c1ccc(OCc2cscn2)cc1", "activity change, negative = inhibition": "-15.1%"},
      {"smiles": "CC(C)C[C@H](NC(=O)Nc1cccc(C(F)(F)F)c1)C(=O)O", "activity change, negative = inhibition": "-1.23%"},
      {"smiles": "COc1ccc(N(CC(=O)NCC2CCCO2)C(=O)CCC(=O)Nc2nccs2)c(OC)c1", "note": "(configuration not stated)", "activity change, negative = inhibition": "-6.68%"},
      {"smiles": "CCCCc1ccc(NC(=O)NCc2cccnc2)cc1", "activity change, negative = inhibition": "11.3%"},
      {"smiles": "Cc1cc(C)n2nc(C(=O)OC(C)C(=O)c3cc(C)c(C)cc3C)nc2n1", "note": "(configuration not stated)", "activity change, negative = inhibition": "46.2%"},
      {"smiles": "N#Cc1c(Cl)nc(-c2cccnc2)nc1-c1ccccc1", "activity change, negative = inhibition": "5.64%"},
      {"smiles": "CC(C)NC(=O)NNc1c(Cl)cncc1Cl", "activity change, negative = inhibition": "23%"},
      {"smiles": "COc1ccc(C(C)C)cc1S(=O)(=O)Nc1ncn[nH]1", "activity change, negative = inhibition": "8.09%"},
      {"smiles": "Cc1ccc(OCCCCN2CCCCC2)c(Br)c1", "activity change, negative = inhibition": "-19.8%"},
      {"smiles": "CCc1ccc(C2C(C#N)=C(N)Oc3n[nH]c(CC(=O)OC)c32)cc1", "note": "(configuration not stated)", "activity change, negative = inhibition": "-3.61%"},
      {"smiles": "O=C(O)CSc1c2c(nc3cc(C(=O)Nc4cccc(C(F)(F)F)c4)ccc13)CCCC2", "activity change, negative = inhibition": "-27%"}
    ]}
  ]
}
